Compounds with a hit are over-represented: about 10% of the library has one in this group of screens.
JMJD2A Tudor – blocks the human JMJD2A Tudor domain; O75164; AlphaScreen JMJD2A-Tudor / H3K4me3 peptide binding; Potency, µM (series often up to 114 µM), for inactives: at the top dose activity change, negative = inhibition, actives largely listed as inhibitors; hit rate 4.4% among 390,000; note: % is set by controls: 0 for no effect and ±100 for the full control effect; nearly all actives have a fitted effect of over 50% in size
GLS inhibitor – inhibitors of human glutaminase (GLS) | hit rate 0.21% among 410,000 | GLS enzymatic activity, qHTS titration | Potency, µM (highest dose often 45.5 µM), inactives show at the highest dose activity change, negative = inhibition, usual class: inhibitors | O94925; note: % is set by controls: 0 for no effect and ±100 for the full control effect
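Enzyme dispensed in phosphate buffer (45 mM, pH 8.2, 0.02% Tween-20), compounds pinned in, then 1 mM L-glutamine solution and the glutamate oxidase–HRP–Amplex Red mix added; fluorescence read immediately and again after 30 min at room temperature.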
G9a block – G9a (human) methyltransferase inhibition; hit rate 8.8% among 350,000; AID 504332; Potency, µM (doses to about 102 µM), for the others: at the top dose activity, negative = inhibition, actives largely listed as inhibitors; G9a H3K9 monomethylation, AlphaScreen, 2 h; note: % is set by controls: 0 for no effect and ±100 for the full control effect; nearly all actives have a fitted effect of over 75% in size
Target sequence (Q96KQ7 913-1193 limits assumed): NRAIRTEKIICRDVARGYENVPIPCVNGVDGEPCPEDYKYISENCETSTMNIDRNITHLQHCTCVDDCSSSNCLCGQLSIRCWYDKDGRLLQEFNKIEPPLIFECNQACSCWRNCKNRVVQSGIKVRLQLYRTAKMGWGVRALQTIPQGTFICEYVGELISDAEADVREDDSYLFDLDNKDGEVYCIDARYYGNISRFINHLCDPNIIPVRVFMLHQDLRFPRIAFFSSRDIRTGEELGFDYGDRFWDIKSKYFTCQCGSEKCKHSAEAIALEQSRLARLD
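Enzyme 20 nM + cpd, 15 min RT; add b-H3K9 pep 500 nM / SAM 20 uM; 2 h RT; anti-H3K9me1 Ab 0.5 ug/mL + SA donor / anti-rabbit acceptor beads 20 ug/mL each, 10 min; AlphaScreen read.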
BAZ2B inh – inhibitors of human BAZ2B bromodomain; Q9UIF8; AlphaScreen BAZ2B-H3K14Ac peptide displacement; Potency, µM (doses to about 114 µM), inactives show at the highest dose activity change, negative = inhibition, most hits filed as inhibitors; hit rate 4.4% among 360,000; AID 504333; note: % is set by controls: 0 for no effect and ±100 for the full control effect; nearly all actives have a fitted effect of over 60% in size
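Protein-peptide AlphaScreen: BAZ2B 50 nM, b-H3K14Ac 50 nM, 1x PBS pH 7.4 + 0.01% Tween-20. Preincubation 30 min RT; cpd 30 min RT (top 110 uM); beads 20 min RT, light-protected.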
HP1b binding inh – inhibitors of HP1-beta chromodomain binding to methylated histone tails | P83916 | AID 540317 | AlphaScreen HP1-beta / biotin-H3K9me3 peptide binding | hit rate 0.56% among 390,000 | Potency, µM (doses to about 114 µM), without a hit: at the top dose activity change, negative = inhibition, hits mostly inhibitors; note: nearly all actives have a fitted effect of over 70% in size
Target sequence (P83916 whole entry, looked up): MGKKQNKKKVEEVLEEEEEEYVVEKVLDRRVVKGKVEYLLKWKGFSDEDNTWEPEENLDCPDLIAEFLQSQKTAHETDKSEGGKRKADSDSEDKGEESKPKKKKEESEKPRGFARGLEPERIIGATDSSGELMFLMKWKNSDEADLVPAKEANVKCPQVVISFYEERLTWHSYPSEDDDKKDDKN
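AlphaScreen: HP1-beta (50 nM) preformed 30 min with biotin-H3(1-18)K9me3 peptide (50 nM) in PBS pH 7.4, 0.01% Tween-20. Compound added for 30 min at RT, then streptavidin donor/nickel chelate acceptor beads (10 ug/mL) for 30 min.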
* hit, by the source's call; ? = inconclusive; nt = no result shown; ! = not active in a repeat; [ ] = dose if it differs, or a comment. Calls come from the whole dose curve; as a rule, active = well fitted curve in the direction sought with a large enough effect; inconclusive = small, poorly fitted or top-dose-only effect, or another doubt; inactive = no such curve, though single readings can be large; an effect the other way counts as inactive or inconclusive. Potency is the fitted concentration of half-maximal effect.

SMILES	JMJD2A Tudor	GLS inhibitor	G9a block	BAZ2B inh	HP1b binding inh
CC1(C)Cc2c(sc(NC(=S)NC(=O)c3ccccc3)c2C(=O)O)CO1	-31%	24%	40µM*	?	-25%
CC(OCC(O)CNCC1COc2ccccc2O1)c1ccc(Cl)cc1 (stereo not given)	2.2µM*	-12%	10µM*	79µM*	?
CC(C)=C1C(=O)NN(c2ccc(C)c(Cl)c2)C1=O	-28%	16%	8.9µM*	?	-6%
Cc1cccnc1NC(=S)NCc1ccco1	-26%	-1%	2.5µM*	?	12%
C(=N\Nc1ccccn1)/c1c[nH]c2ccccc12	?	9%	-46%	32µM*	-4%
Cc1ccc2nc(-c3ccc(NS(=O)(=O)c4ccccc4)cc3)sc2c1	2%	-8%	-1%[59 µM]	2%	35%
NS(=O)(=O)c1ccc(CNC(=O)CCS(=O)(=O)Cc2ccccc2)cc1	-6%	-2%	nt	2%	28%
COc1cc(/C=N/Nc2nc3ccccc3s2)cc([N+](=O)[O-])c1O	40µM*	?	32µM*	35µM*	?
O=C(c1ccc(-c2ccc([N+](=O)[O-])cc2)o1)N1CCCC(C(F)(F)F)C1 (stereo not given)	?	-8%	14µM*	?	?
O=C(COC(=O)CCc1c[nH]c2ccccc12)NC(c1ccccc1)c1ccccc1	?	7%	-7%[59 µM]	?	?
N#Cc1c(-c2ccccc2Cl)cc(-c2ccccc2)[nH]c1=S	nt	nt	24%[59 µM]	-12%	nt
COc1cccc(N2CCN(Cc3ccco3)CC2)c1	8.9µM*	-15%	nt	?	?
COc1ccc([N+](=O)[O-])cc1/C=N/NC(=O)Cc1ccccc1	-25%	-5%	20%	0%	25%
COC(=O)CCCC1=CC2=C(c3ccccc3)C(=O)C(C)(OC(=O)C3CCCC3)C(=O)C2=CN1Cc1ccc2c(c1)OCO2 (stereo not given)	?	-3%	15%[12.7 µM]	?	-3%
O=C(Nc1ccc(O)c2c(=O)cc(-c3ccccc3Cl)oc12)c1ccc(F)cc1	-1%	-1%	?	-2%	29%
COc1cccc(-c2sc3ccc(OC)cc3c2-c2ccc(O)cc2)c1	-28%	15%	8%[0.501 µM]	0%	23%
O=C(NCc1ccco1)c1cccnc1Cl	-9%	0%	?	-27%	12%
CCc1ccc(C(=O)NNc2ccccc2F)cc1	-11%	15%	nt	-18%	40%
Cn1nnnc1Sc1ccc([N+](=O)[O-])cc1Cl	-20%	0%	-2%	-12%	-6%
Cc1ccc(NC(=O)CCn2c(=O)[nH]c3ccsc3c2=O)cc1F	-2%	-9%	14%	7%	18%
CCN1CCN(Cc2oc(CO)cc(=O)c2O)CC1	13µM*	9%	1.8µM*	50µM*	13%
C[C@H](NC(=O)OC(C)(C)C)C(=O)N/N=C/c1cccc2nccnc12	2%	23%	?	?	37%
Clc1ccc(-c2nnc3sc(Cc4cccs4)nn23)cc1	-22%	7%	35µM*	7%	26%
C#CCOCCOCCOCCNc1nc(N2CCN(C(=O)[C@H]([C@@H](C)CC)n3cc(CCCN=C(N)N)nn3)CC2)nc(N2CCN(C(=O)[C@H](CCCCN)n3cc(CCC(=O)O)nn3)CC2)n1	-14%	2%	50µM*	-36%	57%
COC(=O)c1[nH]c2cccc(OC)c2c1NC(=O)CCN1CCSCC1	6%	-10%	5%	1%	35%
SMILES	JMJD2A Tudor	GLS inhibitor	G9a block	BAZ2B inh	HP1b binding inh
CCOC(=O)c1ccc(N2C(=O)CC(N3CCC(Nc4ccc(F)cc4)CC3)C2=O)cc1 (stereo not given)	?	-4%	10µM*	-31%	12%
S=c1[nH]nc(COc2ccccc2)n1/N=C/c1ccccn1	4µM*	14%	?	13%	-13%
Fc1ccc(-c2csc(Nc3ccccn3)n2)cc1	-27%	-5%	79µM*	-39%	29%
C=CCNC(=S)NNC(=O)COc1ccc2cc(Br)ccc2c1	-9%	-13%	5%	-22%	33%
Cn1c(=O)c(=O)n(C)c2cc(N3CCCCC3)c(NS(=O)(=O)c3ccc([N+](=O)[O-])cc3)cc21	-31%	4%	32µM*	-37%	39%
CCOC(=O)COc1cc(Br)c(/C=N/Nc2ccccc2)cc1OC	-24%	-14%	10µM*	-1%	27%
COc1cc([N+](=O)[O-])ccc1NC(=O)CN(C)C	-1%	3%	-9%[12.7 µM]	15%	23%
N#C/C(C(N)=O)=C1/SC=C(c2ccccc2)N1c1ccccc1	-6%	-10%	?	-10%	15%
COc1cc(CNn2c(C)n[nH]c2=S)cc(Br)c1OCC(=O)NC(C)(C)C	?	-6%	4µM*	-8%	26%
O=C(CO/N=C/c1ccc(OC(F)F)cc1)N1CCc2ccccc21	-10%	-2%	-1%[59 µM]	7%	22%
O=C(Cc1cccs1)N=Nc1c(O)[nH]c2ccccc12	-15%	-4%	22%[59 µM]	-31%	21%
CCCCn1c(-c2csc(CC)c2)n[nH]c1=S	40µM*	?	1.8µM*	-36%	-19%
CC(=O)c1cccc(NC(=O)c2cccc(NC(=O)c3ccco3)c2)c1	-15%	6%	45µM*	79µM*	55%
CCOc1ccc(CNC(=O)c2cc3c(=O)n(Cc4cccs4)ccc3nc2C)cc1	-10%	-9%	32%[59 µM]	?	78%
Nc1nsc2ccccc12	-1%	-19%	40µM*	11%	7%
Cc1csc(=O)n1CCC(=O)OCC(=O)Nc1ncc(Cl)cc1Cl	-19%	-6%	45µM*	?	-20%
CCOc1ccccc1NS(=O)(=O)c1ccc(OC)c(OC)c1	-1%	8%	13%[59 µM]	0%	40%
OCC1(Cc2ccccc2)CCCN(Cc2ccc3c(c2)OCCO3)C1 (stereo not given)	-13%	-1%	?	0%	34%
CC(C)c1cc(=O)n2[nH]c(N)nc2n1	-46%	5%	79µM*	-27%	3%
COc1cc(/C=N/NC(=O)Cc2ccccc2)cc([N+](=O)[O-])c1O	-17%	27%	nt	-34%	13%
CCCOCc1cc(CN2CCN(c3ccccc3OC)CC2)c(O)c2ncccc12	20µM*	12%	?	4.5µM*	-14%
Cn1c(CCNC(=O)c2ccccc2Cl)n[nH]c1=S	45µM*	9%	-18%[12.7 µM]	4%	9%
CC(C)N1CCN(Cc2cnc(N3CCCC3)s2)CC1CCO (stereo not given)	-10%	1%	-4%	-7%	25%
COc1ccccc1OCC(O)CN1CCN(CC(=O)Nc2c(C)cccc2C)CC1 (stereo not given)	89µM*!	14%	3%[59 µM]	0%	19%
CCNC(=O)C(=O)N/N=C/c1cc([N+](=O)[O-])ccc1O	14µM*	-6%	9%	8.9µM*	37%
Cc1ccc(NC(=O)CN2CCN(Cc3ccccc3)CC2)c(Br)c1	7.1µM*	-4%	?	7%[0.457 µM]	?
